Results published in PubChem BioAssay (EPA / NIEHS).
Active and inactive are the calls of the source. The calls were made as follows: active = hit-call score of the fitted dose curve at least 0.9, where 1 is the maximum; inactive = score below 0.9.

assay: ATG_PXRE_CIS: Attagene CIS-FACTORIAL HepG2 Assay for human Pregnane X Receptor Element (PXRE) (AID 2282957); settings: HepG2 Attagene CIS-FACTORIAL PXRE reporter, mRNA; actives raise or lower the signal
Procedure, shortened: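 Bidirectional activity, baselined to DMSO, derived from reporter mRNA fluorescence (RT-PCR plus capillary electrophoresis) in HepG2 cells bearing cis-promoter reporter units, 24 h exposure.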

AC50, active:
C[Si]1(C)O[Si](C)(C)O[Si](C)(C)O1 32.5 µM, CCCCCCCC(=O)OCCCCCC 28.2 µM, Oc1ccc2cc(SSc3ccc4cc(O)ccc4c3)ccc2c1 6.48 µM, COC(=O)C=C(C)CCC=C(C)C 7.51 µM, O=c1c(O)c(-c2ccc(O)cc2)oc2cc(O)cc(O)c12 39.1 µM, O=C1CCCC=CCCCCCCCCCC1 9.05 µM

outcome, inactive:
CCCCCCOCCOCCO, NCc1ccco1, CCCCCCCCCCCCS(=O)(=O)Cl, CCC(C)=O, Cc1c(Cl)cccc1[N+](=O)[O-], CCc1ccc(O)c(OC)c1, CCCCCCCCc1ccc(S(=O)(=O)O)cc1, CCCCC1CCC(O)CC1 (centres undefined), CCCCCCC(O)CCCCCCCCCCC(=O)O (centres undefined), CCCCC(CC)COC(C)=O (centres undefined), CCNCCO, OC[C@H]1O[C@@H](Oc2ccc(O)cc2)[C@H](O)[C@@H](O)[C@@H]1O, CCOC(=O)C1OC1c1ccccc1 (centres undefined), C#CC(C)(O)CC(C)C (centres undefined)

assay: ATG_PPRE_CIS: Attagene CIS-FACTORIAL HepG2 Assay for human Peroxisome Proliferator-activated Response Element (PPRE) (AID 2282958); settings: HepG2 PPRE cis-element reporter, Attagene transcription factor profiling; actives raise or lower the signal
Procedure, shortened: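 HepG2 cells transiently transfected with multiplexed cis-element reporter units measure endogenous transcription factor activity. After 24 h compound exposure, reporter mRNA is quantified by RT-PCR, 6-FAM labeling, HpaI digestion and capillary electrophoresis; bidirectional fits are made against DMSO baseline.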

outcome, inactive:
Cc1ccc(N)c(S(=O)(=O)O)c1, CC1CC(O)CC(C)(C)C1 (centres undefined), O=C(O)CNc1ccccc1, Cc1ncc[nH]1, O=Cc1ccccc1S(=O)(=O)O, CCOc1ccc(NC(=O)CC(C)O)cc1 (centres undefined), CC(C)(N=C=O)c1cccc(C(C)(C)N=C=O)c1, CCCCC1(COC(=O)CCC(=O)O)C(=O)N(c2ccccc2)N(c2ccccc2)C1=O, CC=Cc1ccc(OC)c(OC)c1, COC(=O)c1cccnc1, OCc1cccc(Oc2ccccc2)c1, C=C[Si]1(C)O[Si](C)(C=C)O[Si](C)(C=C)O[Si](C)(C=C)O1 (centres undefined), CC(C)=CCCC(C)CCOC=O (centres undefined), COC(C)(C)CC(C)=O, CCc1ccc(O)cc1, C=CCOC(=O)CCCCCC, CCCN(CCC)S(=O)(=O)c1ccc(C(=O)O)cc1, C[Si]1(C)O[Si](C)(C)O[Si](C)(C)O1, CCCCCCOCCOCCO, CCCCCCCC(=O)OCCCCCC, NCc1ccco1, CCCCCCCCCCCCS(=O)(=O)Cl, CCC(C)=O, Cc1c(Cl)cccc1[N+](=O)[O-], COC(=O)C=C(C)CCC=C(C)C, CCc1ccc(O)c(OC)c1, CCCCCCCCc1ccc(S(=O)(=O)O)cc1, CCCCC1CCC(O)CC1 (centres undefined), O=c1c(O)c(-c2ccc(O)cc2)oc2cc(O)cc(O)c12, CCCCC(CC)COC(C)=O (centres undefined), CCNCCO, OC[C@H]1O[C@@H](Oc2ccc(O)cc2)[C@H](O)[C@@H](O)[C@@H]1O, O=C1CCCC=CCCCCCCCCCC1, C#CC(C)(O)CC(C)C (centres undefined)

AC50, active:
CC(=O)C1(C)CC2=C(CCCC2(C)C)CC1C (centres undefined) 100 µM, CCCCCC(C=O)=Cc1ccccc1 26.5 µM, Oc1ccc2cc(SSc3ccc4cc(O)ccc4c3)ccc2c1 160 µM, CCCCCCC(O)CCCCCCCCCCC(=O)O (centres undefined) 18 µM, CCOC(=O)C1OC1c1ccccc1 (centres undefined) 21.6 µM
